Source: ChEMBL document CHEMBL4513216, “Probing the Open Global Health Chemical Diversity Library for Multistage-Active Starting Points for Next-Generation Antimalarials” (ACS Infect Dis, 2020)
The whole screen tested about 69,000 compounds, of which about 8,600 (12%) showed an effect of 50% or more. Only a selection was taken, and strong results are over-represented in it overall.

What follows are molecules tested on Plasmodium berghei (assay: Screen against P. berghei liver stage (PbLuc), transformed with Luciferase, at 10uM). Conditions: tested at 10 uM.
Format: functional, HepG2

| Compound | INHIBITION |
| --- | --- |
| Cc1ccc2c(c1)C1(CCNCC1)CC2N1CCOCC1 (stereo not drawn) | -58.9% |
| COc1ccccc1CN(Cc1cccnc1)CC1CCCO1 (stereo not drawn) | 42.6% |
| O=C(CCn1nc(C(F)(F)F)c(Br)c1C1CC1)NN1CCOCC1 | -25.5% |
| COc1ccnc(N2CCN(Cc3nc(-c4ccoc4)no3)CC2)c1 | 9.52% |
| CC(C)Oc1ccc(C(=O)NCc2ccnc(N3CCCC3)c2)cn1 | 79.9% |
| c1ccc(CN2CCc3ncnc(C4CC4)c3CC2)nc1 | 21.1% |
| COc1ccc(F)c(CN2CCCC(O)(CNCC(C)(C)C)C2=O)c1 (stereo not drawn) | 71.7% |
| O=C([C@H]1CC[C@@H]2[C@@H](CCN2c2ncccn2)O1)N1CCCCO1 | -13.2% |
| O=C1NCCN2CCN(C(=O)NCCc3ccccc3)CC12 (stereo not drawn) | 61.1% |
| N#Cc1cc(S(N)(=O)=O)ccc1N1CCN(c2ccccc2)CC1 | -33.7% |
| COc1cccc(CN2CCCC2c2cccc(F)c2)c1OC (stereo not drawn) | 1.45% |
| CC(=O)Nc1ncc(S(=O)(=O)Nc2ccccc2)s1 | 40.8% |
| COCCOc1cccc(C(=O)N2CCCC(n3ccnc3C)C2)c1 (stereo not drawn) | 44.3% |
| Cn1cc(CN2CCCN(C(=O)c3ccccn3)CC2)cn1 | -13.35% |
| O=C(c1cnoc1)N1CCC[C@]2(C[C@@H](OCc3ccccn3)CO2)C1 | 8.47% |
| COCC(=O)NCCc1ccc(Cl)s1 | 28.4% |
| O=C(CN1CCC(c2nnc(C(F)(F)F)o2)CC1)Nc1cccnc1 | -17.8% |
| CN(C)CCOCC1CN(Cc2ccccn2)Cc2nnn(C)c21 (stereo not drawn) | -2.35% |
| Cc1cc(NCCSc2nccn2C)n2ncnc2n1 | 18.2% |
| CN(C)S(=O)(=O)NCC(Cc1cccc(F)c1)N1CCNC1=O (stereo not drawn) | -15.3% |
| O=C(NCc1ccc(Cl)s1)c1cc(CN2CCCC(O)C2)on1 (stereo not drawn) | 49.9% |
| CC1=Nc2c(c(=O)[nH]n2C(C)C)C(c2ccc3nccnc3c2)S1 (stereo not drawn) | 58.5% |
| CCN(C)C1COC2(CCN(C(=O)c3ccc(Cl)cc3)CC2)C1 (stereo not drawn) | 70.3% |
| Cc1cc(NC(=O)Cn2ccccc2=O)n(C)n1 | 11.5% |
| O=S(=O)(Cc1ccccc1)NCCc1nnc2n1CCC2 | 31.9% |

| Compound | INHIBITION |
| --- | --- |
| COc1ccc2c(c1OC)Cc1c-2nc(N)c(C#N)c1C1CCOC1 (stereo not drawn) | 40.5% |
| CN(CCOc1ccc(Br)cc1)Cc1cscn1 | -62.6% |
| Cc1nc(CNc2cccc(Cl)c2Cl)cs1 | 50% |
| CNC(=O)CCN1CCCCCC1c1ccc(C)o1 (stereo not drawn) | 72.5% |
| Cc1noc(-c2ccnc(Oc3ccc(CN4CCCC4)cc3C)c2)n1 | 89% |
| CC(c1nc(C2CC2)no1)N1CCN(CCN2CCCC2=O)CC1 (stereo not drawn) | -65.2% |
| CCN(CC)CCCNC(=O)C(C)n1cc(Br)cn1 (stereo not drawn) | -1.33% |
| O=C(c1cc(C2CCCN(Cc3ccccn3)C2)no1)N1CCCC1 (stereo not drawn) | 7.52% |
| CC(C)(C)NC(=O)CCn1ncc2c(Cl)cccc21 | 47.4% |
| Cc1ccc(NC2CCN(C(=O)c3ccc(Cl)o3)CC2)nn1 | -33.5% |
| CN(C(=O)CCc1nc(C2CC2)no1)c1cc(C#N)c2ccccc2n1 | 23.1% |
| Cc1ccc(N(C)C2CCN(C(=O)c3n[nH]c4c3CCC4)CC2)nn1 | -20.3% |
| COCC(=O)N1CCC2(CC1)C(=O)N(Cc1cccnc1)CCN2C | 43.2% |
| CNC(=O)c1[nH]nc2ccc(I)cc12 | 77.7% |
| Cc1nc(O)c2nnn(C[C@H]3CCCN3C(=O)c3cccs3)c2n1 | 31.6% |
| Cc1cncc(C2CCCN(C(=O)c3cnco3)C2)n1 (stereo not drawn) | 39.7% |
| O=C1CN(c2ccc(C(=O)N3CCc4ccccc43)cn2)CCN1 | 49% |
| CO[C@@H]1CCN(c2nnc(C)s2)C[C@@H]1Cc1cccc(C)c1 | 2.41% |
| CCS(=O)(=O)NCc1nc(C)cc(N2CCCCC2)n1 | 75.2% |
| CC1(C(=O)N2CCN(C3CCCC3)CC2)CNCCO1 (stereo not drawn) | -21.4% |
| Cc1occc1C(=O)N1CCOCC2(CCN(Cc3nccs3)C2)C1 (stereo not drawn) | 18.5% |
| COC(=O)c1ccc(-c2cc(C(F)(F)F)cc(N(C)C)n2)cc1 | 23.6% |
| Cn1ccnc1-c1nccn1-c1cccc(CN2CCCC2)c1 | 39.9% |
| COc1ccc(C(=O)NC(CC(=O)O)c2cccs2)c(OC)c1 (stereo not drawn) | -5.25% |
| CCn1cc2c(n1)CN(Cc1sccc1C)CC2COCC1CC1 (stereo not drawn) | 52% |

| Compound | INHIBITION |
| --- | --- |
| COc1ccc2c(c1)CC(NCc1cccc(OCC(N)=O)c1)CC2 (stereo not drawn) | 43.4% |
| O=c1c(NCCCO)c(N2CCN(c3ccccc3)CC2)c1=O | 44.9% |
| Cc1noc(C)c1CN1CCc2ncnc(-c3cnn(C)c3)c2CC1 | 43% |
| CN1C(=O)CCC12CCCN(C(=O)c1ccncc1F)C2 (stereo not drawn) | -12.2% |
| c1ccc(-c2nccc(CNC3CCc4ncnn4C3)n2)cc1 (stereo not drawn) | 36.1% |
| CN(Cc1ccco1)[C@@H]1CN(Cc2ccco2)[C@@H]2CCCO[C@H]12 | 15.4% |
| COCC1N(C(=O)N2CCOCC2)C2CCC1(O)CC2 (stereo not drawn) | 33.6% |
| Cc1ccsc1C(=O)N1CCc2ncc(Cn3cccn3)n2CC1 | 29.4% |
| COc1ccc(OCc2cc(C(=O)N3CCC(O)CC3)n[nH]2)c(Cl)c1 | -3.75% |
| CC(=O)Nc1ccc(CNC(C)c2c(C)nn(C)c2C)cc1 (stereo not drawn) | -42.1% |
| FC(F)(F)c1cc(N2CCc3ncnc(NC4CC4)c3CC2)ncn1 | -31.6% |
| O=C([C@H]1CN(Cc2ccccc2F)C[C@H]2OCC[C@@H]12)N1CCCO1 | 61.9% |
| O=C(NS(=O)(=O)c1ccccc1)c1ccccc1F | 14.8% |
| CCN1CC2(CC1=O)CN(Cc1ccc(C)o1)CCN(C(=O)C(C)C)C2 (stereo not drawn) | 42.5% |
| Cc1c[nH]nc1C1CCCN(c2cnccn2)C1 (stereo not drawn) | 4.73% |
| CCOCC1CN(Cc2ccncc2)Cc2nn(C)cc21 (stereo not drawn) | 29.9% |
| CN1CCC(N2CCC(CN(Cc3ccncc3)C3CCC3)CC2)CC1 | 53.8% |
| CNC(=O)CC1CC2(CCN(S(C)(=O)=O)CC2)c2ccccc21 (stereo not drawn) | 6.66% |
| CN1C(=O)[C@@H]2CC[C@H]1CN(Cc1cccc(OCc3ccccn3)c1)C2 | 47.5% |
| CC(C)CNC(=O)C1(Cc2ccccc2-c2cccs2)CCNC1 (stereo not drawn) | 14.7% |
| O=C(O)c1nnn(-c2cc(F)cc(F)c2)c1-c1ccncc1 | 16.8% |
| N#Cc1ccc(S(=O)(=O)NC(=O)C2CC2)c(C(F)(F)F)c1 | 54.9% |
| CC(Cn1cnc2cn(C)nc2c1=O)Oc1cccnc1 (stereo not drawn) | 52.6% |
